According to PubChem BioAssay (EPA / NIEHS):
“And” between values parts separate entries of the source, which are not always exact repeats. Equal entries are not always repeated. Results filed as inconclusive are left out. Some compounds were tested as several samples or in several runs, with calls that do not always agree. The source made the active and inactive calls. The calls were made as follows, unless noted: active = hit-call score of the fitted dose curve at least 0.9, where 1 is the maximum; inactive = score below 0.9.

How the values were obtained:
[1] = ATG_TAL_CIS: Attagene CIS-FACTORIAL HepG2 Assay for human TAL Basal Promoter (AID 2282966); settings: HepG2 Attagene cis-factorial TAL promoter reporter; actives raise or lower the signal;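 also: background control endpoint measuring basal TAL promoter reporter mRNA not a specific factor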
In short: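 In this cell-based multiplex, HepG2 liver cells bearing cis-promoter reporter constructs are dosed for 24 hours. Total RNA is reverse-transcribed and amplified, labelled fragments are sized by capillary electrophoresis, and signal changes are fitted bidirectionally versus DMSO.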

[2] = ATG_TGFb_CIS: Attagene CIS-FACTORIAL HepG2 Assay for human Transforming Growth Factor (TGF) (AID 2282967); settings: HepG2 Attagene CIS TGFb reporter, mRNA transcription; actives raise or lower the signal
In short: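 Endogenous TGFB1-linked transcription factor activity read as reporter mRNA via RT-PCR and capillary electrophoresis, 24 h after dosing transiently transfected HepG2 cells. Gain or loss of signal fitted relative to DMSO.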

[3] = ATG_VDRE_CIS: Attagene CIS-FACTORIAL HepG2 Assay for human Vitamin D Receptor Element (VDRE) (AID 2282968); settings: HepG2 VDRE cis-reporter transcription, actives raise or lower the signal
In short: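 In transiently transfected HepG2 liver cells, gain or loss of reporter mRNA after 24 h exposure is scored relative to DMSO, using fluorescence detection by capillary electrophoresis of RT-PCR products.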

[4] = molecular target: Nuclear receptor subfamily 1 group I member 3 (Homo sapiens) (UniProt Q14994); assay: ATG_CAR_TRANS: Attagene TRANS-FACTORIAL HepG2 Assay for human Constitutive Androstane Receptor (CAR) (AID 2282969; active = hit-call score of the fitted dose curve at least 0.9, where 1 is the maximum;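 also: activators raise reporter mRNA above DMSO so AC50 marks induction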); settings: HepG2 Attagene TRANS-FACTORIAL CAR reporter
In short: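 Readout is reporter mRNA induction, quantified by fluorescent primer extension and capillary electrophoresis after RT-PCR. Cells were HepG2 transiently carrying chimeric NR-Gal4 constructs with GAL4-UAS reporters, treated for 24 h; activity scored upward from DMSO.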

[5] = molecular target: X-box-binding protein 1 (Homo sapiens) (UniProt P17861); assay: ATG_Xbp1_CIS: Attagene CIS-FACTORIAL HepG2 Assay for human X-box Binding Protein 1 (XBP1) (AID 2282972); settings: HepG2 XBP1 cis-element reporter, Attagene multiplex; actives raise or lower the signal
In short: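 HepG2, transient MRTU transfection (cis-promoter driven), 24 h compound exposure. Total RNA → oligo(dT) RT → PCR → 6-FAM labeling → HpaI cut → CE. Bidirectional fit vs DMSO.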

[6] = ATG_GAL4_TRANS: Attagene TRANS-FACTORIAL HepG2 Assay for GAL4 (Internal Marker) (AID 2282976; active = hit-call score of the fitted dose curve at least 0.9, where 1 is the maximum); settings: HepG2 Attagene TRANS GAL4 internal marker reporter
In short: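 RT-PCR/capillary electrophoresis readout of reporter mRNA. HepG2, transient MRTU transfection (GAL4-UAS reporters), 24 h compound exposure. Background-control endpoint, positive direction vs DMSO baseline.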

[7] = molecular target: Hepatocyte nuclear factor 4-alpha (Homo sapiens) (UniProt P41235); assay: ATG_HNF4a_TRANS: Attagene TRANS-FACTORIAL HepG2 Assay for human Hepatocyte Nuclear Factor 4 alpha (HNF4a) (AID 2282982; active = hit-call score of the fitted dose curve at least 0.9, where 1 is the maximum); settings: HepG2 HNF4a transactivation reporter, mRNA readout
In short: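 Transfected HepG2 reporter cells are dosed for 24 h; reporter RNA is reverse-transcribed, amplified, fluorescently labelled and HpaI-digested before CE sizing. Positive-direction fit against DMSO.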

[8] = ATG_M_06_TRANS: Attagene TRANS-FACTORIAL HepG2 Assay for M06 Transcription Factor (Internal Marker) (AID 2282983; active = hit-call score of the fitted dose curve at least 0.9, where 1 is the maximum); settings: HepG2 Attagene TRANS M06 internal marker reporter
In short: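 After a 24 h chemical treatment of transfected HepG2, RNA underwent DNase I treatment, reverse transcription and reporter-specific PCR; labelled, HpaI-digested products were sized by capillary electrophoresis. Signal increase relative to DMSO defined activity.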

[9] = molecular target: Nuclear receptor subfamily 4 group A member 2 (Homo sapiens) (UniProt P43354); assay: ATG_NURR1_TRANS: Attagene TRANS-FACTORIAL HepG2 Assay for human Nuclear Receptor Related Protein 1 (NURR1) (AID 2282985; active = hit-call score of the fitted dose curve at least 0.9, where 1 is the maximum); settings: HepG2 Attagene TRANS reporter, mRNA readout
In short: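 Cells: HepG2, transiently transfected. Exposure: 24 h. Detection: fluorescence of labelled RT-PCR products separated by capillary electrophoresis; upward fit versus DMSO.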

[10] = molecular target: Transcriptional activator Myb (Homo sapiens) (UniProt P10242); assay: ATG_Myb_CIS: Attagene CIS-FACTORIAL HepG2 Assay for human Myeloblastosis (Myb) Proto-Oncogene Transcription Factor (AID 2282986); settings: HepG2 Attagene CIS-FACTORIAL Myb reporter transcription; actives raise or lower the signal
In short: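 Steps: transfect HepG2 with cis-regulated reporter units; dose with chemical for 24 h; isolate RNA, reverse-transcribe, PCR-amplify and FAM-label reporter sequences; digest with HpaI; resolve by capillary electrophoresis. Activity fitted in both directions relative to DMSO.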

[11] = molecular target: Nuclear respiratory factor 1 (Homo sapiens) (UniProt Q16656); assay: ATG_NRF1_CIS: Attagene CIS-FACTORIAL HepG2 Assay for human Nuclear Respiratory Factor 1 (NRF1) Orphan Gene (AID 2282987); settings: HepG2 NRF1 cis-element reporter, Attagene multiplex; actives raise or lower the signal
In short: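 Fluorescence intensity of labelled reporter cDNA fragments, resolved by capillary electrophoresis, served as readout for NRF1 cis-element activity. Transiently transfected HepG2 cells were dosed for 24 hours; activity in either direction was fitted against DMSO negative control.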

[12] = molecular target: Estrogen-related receptor gamma (Homo sapiens) (UniProt P62508); assay: ATG_ERRg_TRANS: Attagene TRANS-FACTORIAL HepG2 Assay for human Estrogen-Related Receptor gamma (ERRg) (AID 2282977; active = hit-call score of the fitted dose curve at least 0.9, where 1 is the maximum;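 also: hits increase reporter signal over DMSO so potencies reflect activators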); settings: HepG2 Attagene TRANS reporter, ERRg transactivation
In short: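 Transient HepG2 transfectants, 24 h compound exposure, GAL4-UAS reporter mRNA by RT-PCR/6-FAM labelling/capillary electrophoresis; positive direction vs DMSO.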

[13] = molecular target: Steroid hormone receptor ERR1 (Homo sapiens) (UniProt P11474); assay: ATG_ERRa_TRANS: Attagene TRANS-FACTORIAL HepG2 Assay for human Estrogen-Related Receptor alpha (ERRa) (AID 2282971; active = hit-call score of the fitted dose curve at least 0.9, where 1 is the maximum); settings: HepG2 Attagene TRANS reporter, ERRa transactivation
In short: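 Transfected HepG2, 24 h dosing, ERRa-Gal4 chimera driving GAL4-UAS reporter. Readout: reporter mRNA via RT-PCR plus capillary electrophoresis (fluorescence). Positive direction vs DMSO control.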

[14] = ATG_M_19_TRANS: Attagene TRANS-FACTORIAL HepG2 Assay for M19 Transcription Factor (Internal Marker) (AID 2282974; active = hit-call score of the fitted dose curve at least 0.9, where 1 is the maximum); settings: HepG2 Attagene TRANS-FACTORIAL M19 internal marker reporter
In short: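 Cells: human HepG2, transiently transfected with multiplexed reporter transcription units. Exposure: 24 h. Detection: RT-PCR of reporter mRNA with capillary electrophoresis. Analysis: gain-of-signal vs DMSO.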

[15] = molecular target: Glucocorticoid receptor (Homo sapiens) (UniProt P04150); assay: ATG_GR_TRANS: Attagene TRANS-FACTORIAL HepG2 Assay for human Glucocorticoid Receptor (GR) (AID 2282978; active = hit-call score of the fitted dose curve at least 0.9, where 1 is the maximum;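 also: activators score as hits since higher reporter transcript over DMSO is fitted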); settings: HepG2 Attagene TRANS GR reporter, mRNA transcription
In short: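 In this trans-factorial format, exogenous NR-GAL4 chimeric proteins in transfected HepG2 cells regulate GAL4-UAS reporter transcription. After 24 h treatment, reporter mRNA induction relative to DMSO is read by RT-PCR and capillary electrophoresis.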

[16] = molecular target: Bile acid receptor (Homo sapiens) (UniProt Q96RI1); assay: ATG_FXR_TRANS: Attagene TRANS-FACTORIAL HepG2 Assay for Farnesoid X Receptor (FXR) (AID 2282979; active = hit-call score of the fitted dose curve at least 0.9, where 1 is the maximum;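 also: hits raise reporter mRNA above DMSO so AC50 marks FXR activation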); settings: HepG2 Attagene TRANS FXR-GAL4 reporter transcription
In short: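 Read-out: fluorescent reporter transcripts quantified by capillary electrophoresis after RT-PCR of total RNA. Source cells were HepG2 transiently carrying chimeric NR-GAL4 plus GAL4-UAS reporter units, dosed 24 h. Activity fitted upward relative to DMSO baseline.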

[17] = molecular target: Oxysterols receptor LXR-alpha (Homo sapiens) (UniProt Q13133); assay: ATG_LXRa_TRANS: Attagene TRANS-FACTORIAL HepG2 Assay for human Liver X Receptor alpha (LXRa) (AID 2282980; active = hit-call score of the fitted dose curve at least 0.9, where 1 is the maximum); settings: HepG2 Attagene TRANS reporter, LXRa transactivation
In short: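 Read-out: reporter transcript levels by RT-PCR plus capillary electrophoresis, fluorescence intensity. Transiently transfected HepG2, exogenous NR-GAL4 chimera, GAL4-UAS reporters; 24 h compound exposure. Activity = increase over DMSO negative control.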

[18] = molecular target: Oxysterols receptor LXR-beta (Homo sapiens) (UniProt P55055); assay: ATG_LXRb_TRANS: Attagene TRANS-FACTORIAL HepG2 Assay for human Liver X Receptor beta (LXRb) (AID 2282981; active = hit-call score of the fitted dose curve at least 0.9, where 1 is the maximum); settings: HepG2 Attagene TRANS GAL4-LXRb reporter, mRNA
In short: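 Cells: HepG2, transiently transfected with GAL4-UAS reporter units plus LXRb-Gal4 fusion. Treatment: 24 h. Detection: reporter mRNA by RT-PCR, 6-FAM labelling, HpaI digestion, capillary electrophoresis.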

[19] = molecular target: Estrogen receptor (Homo sapiens) (UniProt P03372); assay: ATG_ERa_TRANS: Attagene TRANS-FACTORIAL HepG2 Assay for human Estrogen Receptor alpha (ERa) (AID 2282970; active = hit-call score of the fitted dose curve at least 0.9, where 1 is the maximum); settings: HepG2 Attagene TRANS ERa GAL4 reporter, mRNA
In short: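 After 24 h of compound treatment, RNA from HepG2 cells bearing transfected GAL4-UAS reporter constructs is converted to cDNA, amplified and fluorescently labelled. Capillary electrophoresis resolves the ERa-linked reporter; DMSO serves as negative control.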

Measured: AC50

Sequence of Oxysterols receptor LXR-alpha (Homo sapiens) (Q13133 whole entry, looked up, the tested form may be a part): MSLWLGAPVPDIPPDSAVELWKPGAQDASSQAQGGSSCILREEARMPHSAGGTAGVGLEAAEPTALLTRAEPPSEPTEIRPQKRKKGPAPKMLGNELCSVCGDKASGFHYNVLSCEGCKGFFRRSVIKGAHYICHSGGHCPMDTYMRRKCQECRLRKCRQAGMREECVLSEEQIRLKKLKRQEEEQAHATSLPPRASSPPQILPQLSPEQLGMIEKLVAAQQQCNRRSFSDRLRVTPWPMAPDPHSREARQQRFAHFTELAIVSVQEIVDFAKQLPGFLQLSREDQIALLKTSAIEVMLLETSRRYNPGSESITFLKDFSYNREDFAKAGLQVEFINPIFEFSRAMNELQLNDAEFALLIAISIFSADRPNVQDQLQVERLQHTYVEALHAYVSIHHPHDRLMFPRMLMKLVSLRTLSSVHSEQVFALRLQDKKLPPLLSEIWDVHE
Sequence of Nuclear receptor subfamily 4 group A member 2 (Homo sapiens) (P43354 whole entry, looked up): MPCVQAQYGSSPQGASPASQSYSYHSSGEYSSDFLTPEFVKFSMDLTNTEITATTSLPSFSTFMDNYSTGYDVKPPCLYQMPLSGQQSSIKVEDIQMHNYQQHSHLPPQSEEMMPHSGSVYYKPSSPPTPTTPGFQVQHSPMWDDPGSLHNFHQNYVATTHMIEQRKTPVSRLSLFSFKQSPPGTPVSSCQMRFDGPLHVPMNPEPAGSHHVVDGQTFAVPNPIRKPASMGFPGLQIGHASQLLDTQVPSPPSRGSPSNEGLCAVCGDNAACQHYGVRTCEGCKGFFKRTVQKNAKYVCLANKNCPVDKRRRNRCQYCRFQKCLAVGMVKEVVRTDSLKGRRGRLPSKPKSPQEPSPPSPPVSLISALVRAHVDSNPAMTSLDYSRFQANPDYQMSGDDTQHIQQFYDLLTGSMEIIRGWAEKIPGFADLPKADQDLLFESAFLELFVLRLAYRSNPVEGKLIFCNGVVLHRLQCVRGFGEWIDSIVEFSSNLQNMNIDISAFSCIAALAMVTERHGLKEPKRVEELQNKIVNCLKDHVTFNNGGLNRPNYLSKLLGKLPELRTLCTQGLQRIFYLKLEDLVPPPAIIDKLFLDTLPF
Sequence of Oxysterols receptor LXR-beta (Homo sapiens) (P55055 whole entry, looked up, the tested form may be a part): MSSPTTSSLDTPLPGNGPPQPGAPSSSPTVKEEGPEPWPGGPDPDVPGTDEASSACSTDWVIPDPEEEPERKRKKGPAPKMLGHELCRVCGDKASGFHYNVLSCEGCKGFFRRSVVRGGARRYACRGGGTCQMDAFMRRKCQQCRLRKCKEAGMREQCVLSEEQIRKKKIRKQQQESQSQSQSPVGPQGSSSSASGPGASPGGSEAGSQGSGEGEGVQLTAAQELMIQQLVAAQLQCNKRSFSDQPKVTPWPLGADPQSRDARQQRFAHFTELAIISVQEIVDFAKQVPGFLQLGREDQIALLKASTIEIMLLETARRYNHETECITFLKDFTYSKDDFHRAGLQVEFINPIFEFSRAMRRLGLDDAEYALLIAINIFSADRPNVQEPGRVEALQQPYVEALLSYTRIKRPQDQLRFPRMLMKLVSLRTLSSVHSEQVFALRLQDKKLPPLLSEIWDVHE
Sequence of Nuclear respiratory factor 1 (Homo sapiens) (Q16656 whole entry, looked up, the tested form may be a part): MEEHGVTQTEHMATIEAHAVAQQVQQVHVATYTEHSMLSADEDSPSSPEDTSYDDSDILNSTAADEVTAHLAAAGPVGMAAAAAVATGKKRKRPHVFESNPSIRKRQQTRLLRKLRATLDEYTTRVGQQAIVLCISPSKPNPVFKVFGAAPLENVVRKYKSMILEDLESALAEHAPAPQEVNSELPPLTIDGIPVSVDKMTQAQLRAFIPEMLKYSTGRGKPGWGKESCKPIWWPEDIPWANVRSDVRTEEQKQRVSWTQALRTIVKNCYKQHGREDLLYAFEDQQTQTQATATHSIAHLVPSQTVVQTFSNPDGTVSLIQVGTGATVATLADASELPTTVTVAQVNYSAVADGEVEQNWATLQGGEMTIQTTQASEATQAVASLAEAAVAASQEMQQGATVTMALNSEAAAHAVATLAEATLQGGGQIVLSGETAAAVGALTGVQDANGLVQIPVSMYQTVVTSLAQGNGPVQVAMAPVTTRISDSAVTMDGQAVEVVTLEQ
Sequence of Glucocorticoid receptor (Homo sapiens) (P04150 whole entry, looked up, the tested form may be a part): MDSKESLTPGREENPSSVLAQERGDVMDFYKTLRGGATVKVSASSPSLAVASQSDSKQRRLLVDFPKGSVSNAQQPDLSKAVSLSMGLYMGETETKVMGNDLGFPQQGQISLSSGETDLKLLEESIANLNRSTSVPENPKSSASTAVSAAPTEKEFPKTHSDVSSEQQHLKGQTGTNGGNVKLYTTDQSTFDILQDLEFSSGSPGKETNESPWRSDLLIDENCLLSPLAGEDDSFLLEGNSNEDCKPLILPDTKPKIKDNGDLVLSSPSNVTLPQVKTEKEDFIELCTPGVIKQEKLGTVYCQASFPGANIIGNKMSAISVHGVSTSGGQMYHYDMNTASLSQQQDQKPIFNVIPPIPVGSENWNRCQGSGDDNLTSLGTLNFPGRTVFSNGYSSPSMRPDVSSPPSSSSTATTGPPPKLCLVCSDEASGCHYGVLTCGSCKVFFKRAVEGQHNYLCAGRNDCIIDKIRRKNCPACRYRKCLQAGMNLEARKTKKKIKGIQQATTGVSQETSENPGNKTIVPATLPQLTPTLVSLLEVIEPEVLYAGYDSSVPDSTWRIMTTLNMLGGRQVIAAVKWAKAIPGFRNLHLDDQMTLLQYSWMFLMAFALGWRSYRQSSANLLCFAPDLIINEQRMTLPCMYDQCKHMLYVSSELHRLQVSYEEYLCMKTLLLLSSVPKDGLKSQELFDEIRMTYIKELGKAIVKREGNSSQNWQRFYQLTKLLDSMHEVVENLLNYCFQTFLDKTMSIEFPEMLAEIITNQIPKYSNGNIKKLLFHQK
Sequence of Transcriptional activator Myb (Homo sapiens) (P10242 whole entry, looked up): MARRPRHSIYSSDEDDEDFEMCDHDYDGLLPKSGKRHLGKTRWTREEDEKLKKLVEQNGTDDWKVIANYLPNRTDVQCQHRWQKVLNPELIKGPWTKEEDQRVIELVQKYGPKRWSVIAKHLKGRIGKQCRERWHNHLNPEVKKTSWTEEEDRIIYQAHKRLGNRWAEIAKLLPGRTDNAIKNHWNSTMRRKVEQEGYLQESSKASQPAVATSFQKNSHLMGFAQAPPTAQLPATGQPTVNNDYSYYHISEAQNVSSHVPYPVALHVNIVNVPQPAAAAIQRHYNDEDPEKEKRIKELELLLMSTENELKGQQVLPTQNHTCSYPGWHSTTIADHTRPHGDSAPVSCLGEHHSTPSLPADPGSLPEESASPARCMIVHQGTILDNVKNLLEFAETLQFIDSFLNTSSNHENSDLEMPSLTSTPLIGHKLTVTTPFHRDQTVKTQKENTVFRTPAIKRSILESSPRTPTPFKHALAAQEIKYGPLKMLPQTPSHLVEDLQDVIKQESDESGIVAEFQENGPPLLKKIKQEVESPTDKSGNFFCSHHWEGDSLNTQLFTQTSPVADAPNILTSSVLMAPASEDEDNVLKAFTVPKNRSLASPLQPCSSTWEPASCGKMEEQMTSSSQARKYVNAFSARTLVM
Sequence of X-box-binding protein 1 (Homo sapiens) (P17861 whole entry, looked up): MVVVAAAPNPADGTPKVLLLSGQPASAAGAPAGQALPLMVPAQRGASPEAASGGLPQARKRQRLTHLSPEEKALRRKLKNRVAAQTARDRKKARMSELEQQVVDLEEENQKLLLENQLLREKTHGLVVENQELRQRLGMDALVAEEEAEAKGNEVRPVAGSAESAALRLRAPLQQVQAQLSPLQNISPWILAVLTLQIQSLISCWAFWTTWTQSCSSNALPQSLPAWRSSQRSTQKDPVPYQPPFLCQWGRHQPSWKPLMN
Sequence of Hepatocyte nuclear factor 4-alpha (Homo sapiens) (P41235 whole entry, looked up): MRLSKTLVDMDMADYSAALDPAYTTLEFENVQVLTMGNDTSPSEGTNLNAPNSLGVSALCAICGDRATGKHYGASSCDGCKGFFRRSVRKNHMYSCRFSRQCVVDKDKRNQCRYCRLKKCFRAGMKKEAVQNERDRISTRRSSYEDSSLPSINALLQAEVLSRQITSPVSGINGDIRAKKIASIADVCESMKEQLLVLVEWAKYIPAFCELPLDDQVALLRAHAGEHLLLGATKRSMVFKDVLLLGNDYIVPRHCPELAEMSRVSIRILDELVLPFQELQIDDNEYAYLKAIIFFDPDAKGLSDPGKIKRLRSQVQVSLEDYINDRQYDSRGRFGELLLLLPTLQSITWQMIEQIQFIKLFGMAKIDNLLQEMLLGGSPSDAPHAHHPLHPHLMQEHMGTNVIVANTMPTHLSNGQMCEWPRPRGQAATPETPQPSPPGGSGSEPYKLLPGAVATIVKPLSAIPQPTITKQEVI
Sequence of Bile acid receptor (Homo sapiens) (Q96RI1 whole entry, looked up, the tested form may be a part): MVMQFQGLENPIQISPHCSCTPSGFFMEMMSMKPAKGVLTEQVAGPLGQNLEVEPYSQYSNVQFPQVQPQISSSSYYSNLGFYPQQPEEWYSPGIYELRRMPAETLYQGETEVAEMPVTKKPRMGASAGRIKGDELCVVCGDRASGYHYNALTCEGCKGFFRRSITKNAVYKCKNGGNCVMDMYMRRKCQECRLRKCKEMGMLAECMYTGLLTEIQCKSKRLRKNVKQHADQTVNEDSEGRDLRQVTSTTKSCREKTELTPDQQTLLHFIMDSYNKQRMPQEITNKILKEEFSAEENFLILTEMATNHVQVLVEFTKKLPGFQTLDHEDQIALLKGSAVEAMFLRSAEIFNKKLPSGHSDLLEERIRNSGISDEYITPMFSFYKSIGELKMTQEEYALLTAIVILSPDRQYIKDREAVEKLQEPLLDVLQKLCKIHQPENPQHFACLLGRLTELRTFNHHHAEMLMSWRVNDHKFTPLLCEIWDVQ
Sequence of Nuclear receptor subfamily 1 group I member 3 (Homo sapiens) (Q14994 whole entry, looked up, the tested form may be a part): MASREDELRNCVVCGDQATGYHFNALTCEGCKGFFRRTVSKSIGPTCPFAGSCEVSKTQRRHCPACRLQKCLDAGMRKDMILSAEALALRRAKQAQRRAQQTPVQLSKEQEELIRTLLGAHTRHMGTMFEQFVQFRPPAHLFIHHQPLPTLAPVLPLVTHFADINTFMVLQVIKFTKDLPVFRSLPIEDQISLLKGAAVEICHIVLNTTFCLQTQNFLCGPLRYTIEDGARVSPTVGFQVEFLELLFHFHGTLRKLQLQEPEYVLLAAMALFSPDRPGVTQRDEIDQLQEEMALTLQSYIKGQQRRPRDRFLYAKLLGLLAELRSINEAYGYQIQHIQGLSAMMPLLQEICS

O=NO
not listed: [12] | [13] | [14] | [15] | [16] | [17] | [18] | [19]
inactive: all other assays above

CC(C)(C)c1ccccc1
inactive: [1] | [2] | [3] | [4] | [5] | [12] | [8] | [9] | [10] | [11]

CC(=O)S[C@H](C(=O)N[C@H]1Cc2ccccc2[C@H]2CCC[C@@H](C(=O)O)N2C1=O)C(C)C
not listed: [6] | [7] | [8] | [19]
inactive: all other assays above

C/C=C/C=C/C(=O)O
not listed: [9] | [12] | [13] | [15] | [16] | [17] | [18] | [19]
inactive: all other assays above

Cc1cn([C@H]2C=C[C@@H](CO)O2)c(=O)[nH]c1=O
inactive: [1] | [2] | [3] | [4] | [5] | [14] | [9] | [10] | [11]

COC(=O)CCC(=O)OC
inactive: [1] | [2] | [3] | [4] | [19] | [5] | [14] | [16] | [10] | [11]

CCCCCCC(C=O)=Cc1ccccc1
active: [5] 60 µM
inactive: [1] | [2] | [3] | [4] | [5] | [14] | [6] | [15] | [16] | [17] | [18] | [7] | [8] | [9] | [10] | [11]

Oc1ccccc1O
inactive: [1] | [2] | [4] | [14] | [15] | [9] | [10] | [11]
active: [3] 27.5 µM | [5] 35.7 µM

CCN(CC)CCOc1ccc(C(=C(Cl)c2ccccc2)c2ccccc2)cc1
inactive: [1] | [2] | [3] | [5] | [14] | [6] | [15] | [16] | [17] | [18] | [7] | [8] | [10] | [11]
active: [1] 13.1 µM | [2] 3.11 µM | [3] 3.11 µM and 6.33 µM and 1.3 µM | [5] 11.2 µM | [16] 14.8 µM | [10] 14.5 µM | [11] 14.7 µM
